Experimental data as given in the supplement of paper PMC7156485.
Where “and” joins values, the source holds several entries; their conditions need not be identical. Equal entries are not always repeated. ± gives the standard deviation of the averaged measurements.

Test system: HCC1569
Experiment: cell number relative to DMSO (% of DMSO); higher = more cells (less growth inhibition / toxicity)
Settings: concentration: 10 µM; 24 h
Method in brief: (§1)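 H1.0 nuclear intensity or cell number is expressed as percent of the plate control, with the median of replicates taken. HCC1569 and TDF cells were treated with compounds at 10 µM for 24 h at 37 °C, in triplicate, then fixed and immunostained for H1.0 with DAPI as a nuclear stain. HCC1569 values were smoothed to correct for positional effects.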
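Also: TDF denotes transformed human dermal fibroblasts of mesenchymal origin.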

Q: Which cell number does the source give for `Clc1ccc(COC(Cn2ccnc2)c2ccc(Cl)cc2Cl)c(Cl)c1` (stereo not given) [Miconazole] here?
A: 96.8

Q: `CN1CCC(c2c(O)cc(O)c3c(=O)cc(-c4ccccc4Cl)oc23)C(O)C1` (stereo not given) [Alvocidib] was tested. Which cell number did it give?
A: 59.4

Q: Which cell number does the source give for `CC1=CCC2(C)CCC(O)(C(C)C)C2C(OC(=O)c2ccc(O)cc2)C1` (stereo not given) [Ferutinin] here?
A: 102

Q: How did the cell number turn out when `O=C(O)C=Cc1ccc(O)c(O)c1` [Caffeic Acid] was run?
A: 99.9

Q: How did the cell number turn out when `O=C(O)c1cc(O)ccc1O` [Gentisic acid] was run?
A: 104

Q: `COc1ccc(-c2cnc3c(-c4ccsc4)cnn3c2)cc1` [VEGF Receptor 2 Kinase Inhibitor IV] was tested. Which cell number did it give?
A: 94.9

Q: Which cell number does the source give for `Nc1c2c(nc3ccccc13)CCCC2` [Tacrine] here?
A: 102

Q: With `Cc1cc(Cc2cc(C)cc(C(C)(C)C)c2O)c(O)c(C(C)(C)C)c1` as the compound, how does the cell number read?
A: 99.9 and 104

Q: How did the cell number turn out when `CC1(C)CCCC(C)(C2CCC3(C)C2C(O)CC2C4(C)CCC(O)C(C)(C)C4CCC23C)O1` (stereo not given) [Panaxadiol] was run?
A: 105

Q: How did the cell number turn out when `Oc1cc(O)cc(/C=C/c2ccc(Br)cc2)c1` [5-[(E)-2-(4-bromophenyl)ethenyl]-1,3-benzenediol] was run?
A: 93.1

Q: For `O=C(O)CCCC=CCC1C(O)CC(O)C1C=CC(O)COc1cccc(C(F)(F)F)c1` (stereo not given) [Fluprostenol], which cell number is on record?
A: 100

Q: For `CCOC(=O)C=C(C)C=CC=C(C)C=Cc1c(C)cc(OC)c(C)c1C` [Etretinate], which cell number is on record?
A: 104

Q: `CCC(=O)OC1(C(=O)CCl)C(C)CC2C3CCC4=CC(=O)C=CC4(C)C3(F)C(O)CC21C` (stereo not given) [Clobetasol Propionate] was tested. Which cell number did it give?
A: 109

Q: `NC(=O)c1ncn(C2OC(CO)C(O)C2O)c1O` (stereo not given) [Mizoribine] was tested. Which cell number did it give?
A: 101

Q: `CCCCCCCCCCCCCCCC(=O)NCC(COP(=O)([O-])OCC[N+](C)(C)C)OCC` (racemic) [rac-2-Ethoxy-3-hexadecanamido-1-propylphosphocholine] was tested. Which cell number did it give?
A: 96.1

Q: For `O=c1c(O)c(-c2ccc(O)cc2O)oc2cc(O)cc(O)c12` [Morin], which cell number is on record?
A: 99.7

Q: How did the cell number turn out when `CCCCCC(O)C=CC1C(O)CC2OC(=CCCCC(=O)[O-])CC21.[Na+]` (stereo not given) [Prostaglandin I2 Na] was run?
A: 101

Q: How did the cell number turn out when `Cc1c[nH]c(C=C2C(=O)Nc3ccccc32)c1CCC(=O)O` was run?
A: 101

Q: For `Oc1cc2c(cc1O)C(c1ccccc1)CNCC2` (racemic), which cell number is on record?
A: 101

Q: For `CN1CC(O)C(O)C(O)C1CO` (stereo not given) [N-Methyl-1-deoxynojirimycin], which cell number is on record?
A: 53

Q: How did the cell number turn out when `COC(=O)C(c1ccccc1Cl)N1CCc2sccc2C1` (stereo not given) [Clopidogrel] was run?
A: 99.8

Q: With `CCCCCCCCC#CCC#CCC#CCCCC(=O)O` [5,8,11-Eicosatriynoic acid] as the compound, how does the cell number read?
A: 97.5 ± 3.3

Q: For `CC(C)C[C@H](NC(=O)C(O)[C@H](N)Cc1ccc([N+](=O)[O-])cc1)C(=O)O.Cl` (stereo not given in full), which cell number is on record?
A: 104

Q: With `O=c1c(O)c(-c2ccc(O)cc2)oc2cc(O)cc(O)c12` [Kaempferol] as the compound, how does the cell number read?
A: 98.4

Q: With `NC(N)=NC(=O)c1nc(Cl)c(N)nc1N` [Amiloride] as the compound, how does the cell number read?
A: 101

Q: How did the cell number turn out when `CC1=NN(c2ccccc2)C(=O)C1` was run?
A: 101

Q: With `CC1(C)CCC=[N+]1[O-]` [5,5-Dimethyl-1-pyrroline-N-oxide] as the compound, how does the cell number read?
A: 100

Q: How did the cell number turn out when `O=c1c(-c2ccc(O)cc2)coc2cc(O)cc(O)c12` was run?
A: 97.6

Q: With `Cl.N[C@@H](CCC(=O)O)C(=O)O` [L-Glutamic acid hydrochloride] as the compound, how does the cell number read?
A: 103

Q: With `COC(=O)Nc1nc2ccc(C(=O)c3ccc(F)cc3)cc2[nH]1` [Flubendazole] as the compound, how does the cell number read?
A: 65.9

Q: With `Cn1cc(C2=C(c3ccc(Cl)cc3Cl)C(=O)NC2=O)c2ccccc21` as the compound, how does the cell number read?
A: 86.2 and 92.3

Q: Which cell number does the source give for `Cc1cc(Nc2nc(NC(C)c3ccc(F)cc3)c(C#N)cc2F)n[nH]1` (stereo not given) here?
A: 51.8

Q: How did the cell number turn out when `CC1(C)CCC(NC(=O)C(N)CCC(=O)O)CC1` (stereo not given) was run?
A: 103

Q: For `COc1ccc2cc3[n+](cc2c1OC)CCc1cc2c(cc1-3)OCO2.Cl`, which cell number is on record?
A: 99.4

Q: How did the cell number turn out when `CC1CN(c2c(F)c(N)c3c(=O)c(C(=O)O)cn(C4CC4)c3c2F)CC(C)N1` (stereo not given) [Sparfloxacin] was run?
A: 104

Q: With `CC(C)C(CO)Nc1nc(Nc2cc(N)cc(Cl)c2)c2ncn(C(C)C)c2n1` (stereo not given) [Aminopurvalanol A] as the compound, how does the cell number read?
A: 65.5

Q: `CC(NC(CCc1ccccc1)C(=O)O)C(=O)N1CCCC1C(=O)O` (stereo not given) [Enalaprilat] was tested. Which cell number did it give?
A: 98.7

Q: `COC(=O)C1=C(C)NC(C)=C(C(=O)OCC(C)C)C1c1ccccc1[N+](=O)[O-]` (stereo not given) [Nisoldipine] was tested. Which cell number did it give?
A: 94.9

Q: How did the cell number turn out when `Nc1ncnc2c1ncn2C1CCCC1` [9-cyclopentyladenine] was run?
A: 102

Q: Which cell number does the source give for `O=C1c2ccccc2-[n+]2ccc3c([nH]c4ccccc43)c21.[Cl-]` [Fascaplysin, Synthetic] here?
A: 49.8

Test system: TDF
Experiment: as above
Settings: concentration: 10 µM; 24 h
Method in brief: as §1

Q: For `Clc1ccc(COC(Cn2ccnc2)c2ccc(Cl)cc2Cl)c(Cl)c1` (stereo not given) [Miconazole], which cell number is on record?
A: 110

Q: How did the cell number turn out when `CN1CCC(c2c(O)cc(O)c3c(=O)cc(-c4ccccc4Cl)oc23)C(O)C1` (stereo not given) [Alvocidib] was run?
A: 19.9

Q: How did the cell number turn out when `CC1=CCC2(C)CCC(O)(C(C)C)C2C(OC(=O)c2ccc(O)cc2)C1` (stereo not given) [Ferutinin] was run?
A: 102

Q: With `O=C(O)C=Cc1ccc(O)c(O)c1` [Caffeic Acid] as the compound, how does the cell number read?
A: 115

Q: Which cell number does the source give for `O=C(O)c1cc(O)ccc1O` [Gentisic acid] here?
A: 100

Q: With `COc1ccc(-c2cnc3c(-c4ccsc4)cnn3c2)cc1` [VEGF Receptor 2 Kinase Inhibitor IV] as the compound, how does the cell number read?
A: 95.5

Q: Which cell number does the source give for `Nc1c2c(nc3ccccc13)CCCC2` [Tacrine] here?
A: 97.1

Q: For `Cc1cc(Cc2cc(C)cc(C(C)(C)C)c2O)c(O)c(C(C)(C)C)c1`, which cell number is on record?
A: 90.7 and 98.5

Q: How did the cell number turn out when `CC1(C)CCCC(C)(C2CCC3(C)C2C(O)CC2C4(C)CCC(O)C(C)(C)C4CCC23C)O1` (stereo not given) [Panaxadiol] was run?
A: 103

Q: For `Oc1cc(O)cc(/C=C/c2ccc(Br)cc2)c1` [5-[(E)-2-(4-bromophenyl)ethenyl]-1,3-benzenediol], which cell number is on record?
A: 98.8

Q: How did the cell number turn out when `O=C(O)CCCC=CCC1C(O)CC(O)C1C=CC(O)COc1cccc(C(F)(F)F)c1` (stereo not given) [Fluprostenol] was run?
A: 96

Q: For `CCOC(=O)C=C(C)C=CC=C(C)C=Cc1c(C)cc(OC)c(C)c1C` [Etretinate], which cell number is on record?
A: 97.6

Q: How did the cell number turn out when `CCC(=O)OC1(C(=O)CCl)C(C)CC2C3CCC4=CC(=O)C=CC4(C)C3(F)C(O)CC21C` (stereo not given) [Clobetasol Propionate] was run?
A: 114

Q: How did the cell number turn out when `NC(=O)c1ncn(C2OC(CO)C(O)C2O)c1O` (stereo not given) [Mizoribine] was run?
A: 99.2

Q: `CCCCCCCCCCCCCCCC(=O)NCC(COP(=O)([O-])OCC[N+](C)(C)C)OCC` (racemic) [rac-2-Ethoxy-3-hexadecanamido-1-propylphosphocholine] was tested. Which cell number did it give?
A: 96.3

Q: With `O=c1c(O)c(-c2ccc(O)cc2O)oc2cc(O)cc(O)c12` [Morin] as the compound, how does the cell number read?
A: 94

Q: `CCCCCC(O)C=CC1C(O)CC2OC(=CCCCC(=O)[O-])CC21.[Na+]` (stereo not given) [Prostaglandin I2 Na] was tested. Which cell number did it give?
A: 98.1

Q: With `Cc1c[nH]c(C=C2C(=O)Nc3ccccc32)c1CCC(=O)O` as the compound, how does the cell number read?
A: 102

Q: With `Oc1cc2c(cc1O)C(c1ccccc1)CNCC2` (racemic) as the compound, how does the cell number read?
A: 113

Q: How did the cell number turn out when `CN1CC(O)C(O)C(O)C1CO` (stereo not given) [N-Methyl-1-deoxynojirimycin] was run?
A: 57

Q: How did the cell number turn out when `COC(=O)C(c1ccccc1Cl)N1CCc2sccc2C1` (stereo not given) [Clopidogrel] was run?
A: 79.7

Q: For `CCCCCCCCC#CCC#CCC#CCCCC(=O)O` [5,8,11-Eicosatriynoic acid], which cell number is on record?
A: 97.3 ± 8

Q: For `CC(C)C[C@H](NC(=O)C(O)[C@H](N)Cc1ccc([N+](=O)[O-])cc1)C(=O)O.Cl` (stereo not given in full), which cell number is on record?
A: 104

Q: With `O=c1c(O)c(-c2ccc(O)cc2)oc2cc(O)cc(O)c12` [Kaempferol] as the compound, how does the cell number read?
A: 93.9

Q: Which cell number does the source give for `NC(N)=NC(=O)c1nc(Cl)c(N)nc1N` [Amiloride] here?
A: 103

Q: `CC1=NN(c2ccccc2)C(=O)C1` was tested. Which cell number did it give?
A: 111

Q: `CC1(C)CCC=[N+]1[O-]` [5,5-Dimethyl-1-pyrroline-N-oxide] was tested. Which cell number did it give?
A: 105

Q: Which cell number does the source give for `O=c1c(-c2ccc(O)cc2)coc2cc(O)cc(O)c12` here?
A: 100

Q: With `Cl.N[C@@H](CCC(=O)O)C(=O)O` [L-Glutamic acid hydrochloride] as the compound, how does the cell number read?
A: 114

Q: Which cell number does the source give for `COC(=O)Nc1nc2ccc(C(=O)c3ccc(F)cc3)cc2[nH]1` [Flubendazole] here?
A: 9.66

Q: How did the cell number turn out when `Cn1cc(C2=C(c3ccc(Cl)cc3Cl)C(=O)NC2=O)c2ccccc21` was run?
A: 100 and 111

Q: Which cell number does the source give for `Cc1cc(Nc2nc(NC(C)c3ccc(F)cc3)c(C#N)cc2F)n[nH]1` (stereo not given) here?
A: 28

Q: For `CC1(C)CCC(NC(=O)C(N)CCC(=O)O)CC1` (stereo not given), which cell number is on record?
A: 111

Q: How did the cell number turn out when `COc1ccc2cc3[n+](cc2c1OC)CCc1cc2c(cc1-3)OCO2.Cl` was run?
A: 77.9

Q: `CC1CN(c2c(F)c(N)c3c(=O)c(C(=O)O)cn(C4CC4)c3c2F)CC(C)N1` (stereo not given) [Sparfloxacin] was tested. Which cell number did it give?
A: 103

Q: `CC(C)C(CO)Nc1nc(Nc2cc(N)cc(Cl)c2)c2ncn(C(C)C)c2n1` (stereo not given) [Aminopurvalanol A] was tested. Which cell number did it give?
A: 83.4

Q: For `CC(NC(CCc1ccccc1)C(=O)O)C(=O)N1CCCC1C(=O)O` (stereo not given) [Enalaprilat], which cell number is on record?
A: 86.2

Q: Which cell number does the source give for `COC(=O)C1=C(C)NC(C)=C(C(=O)OCC(C)C)C1c1ccccc1[N+](=O)[O-]` (stereo not given) [Nisoldipine] here?
A: 104

Q: Which cell number does the source give for `Nc1ncnc2c1ncn2C1CCCC1` [9-cyclopentyladenine] here?
A: 113

Q: With `O=C1c2ccccc2-[n+]2ccc3c([nH]c4ccccc43)c21.[Cl-]` [Fascaplysin, Synthetic] as the compound, how does the cell number read?
A: 6.76
